Experiment [1] is described as follows: Cell Viability - LYMP2-002 (AID 977).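 Note: series mostly up to about 92 µM; plate controls were DMSO only for no effect and 92 µM tetraoctylammonium bromide for full effect.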 In outline: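 Human lymphoblastoid cells, 2500/well, complete medium; 5 h 37 C settle; compound 24 h 37 C; CellTiter-Glo, 30 min RT; luminescence. Decrease in ATP = cytotoxicity; AC50 via Hill equation.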
Experiment [2] can be described thus: Cell Viability - LYMP2-006 (AID 978). Note: series mostly up to about 92 µM; % is set by controls: 0 for no effect and ±100 for the full control effect; nearly all actives have a fitted effect of over 60% in size. Put shortly:
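Potency values are Hill-fit AC50s for decreases in intracellular ATP (CellTiter-Glo luminescence). LYMP2-006 lymphoblastoid cells, 2500 per well, were exposed to compound in complete culture medium for 24 hr at 37 C.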

A short description of experiment [3]: Cell Viability - LYMP2-007 (AID 979).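 Note: cells exposed to compound for 24 h before reading; 0% = DMSO only and the negative end = 92 µM tetraoctylammonium bromide; nearly all actives have a fitted effect of over 60% in size.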 Put shortly: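 AC50 values come from Hill-equation fits of luminescent intracellular ATP (CellTiter-Glo, 30 min, room temperature) following 24 h compound exposure at 37 C. Cells: LYMP2-007 lymphoblastoid line, 2500 per well, in complete culture medium.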
A short description of experiment [4]: Cell Viability - LYMP2-010 (AID 981). Note: % is set by controls: 0 for no effect and ±100 for the full control effect; nearly all actives have a fitted effect of over 55% in size. In outline:
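CellTiter-Glo ATP luminescence measured cytotoxicity after 24 h compound exposure at 37 C. LYMP2-010 cells were seeded at 2500/well, with tetraoctylammonium bromide as control; concentration-response curves gave AC50 values by the Hill equation.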

Experiment [5] in a line: Cell Viability - LYMP2-012 (AID 982).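 Note: cellular ATP by luciferase luminescence where a drop means cytotoxicity; cells exposed to compound for one day before reading; 0% = DMSO only and full loss = 92 µM tetraoctylammonium bromide; nearly all actives have a fitted effect of over 55% in size.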
Experiment [6] is described as follows: Cell Viability - LYMP2-014 (AID 983).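 Note: series mostly up to about 92 µM; plate controls were DMSO only for no effect and 92 µM tetraoctylammonium bromide for full effect; nearly all actives have a fitted effect of over 50% in size.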 In outline:
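Intracellular ATP loss, read by luciferase luminescence, measures acute cytotoxicity after 24 h compound exposure of lymphoblastoid LYMP2-014 cells (2500/well, 37 C). Concentration-response data fitted to the Hill equation for AC50.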

Experiment [7] in a line: Cell Viability - LYMP2-018 (AID 985).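 Note: plate controls were DMSO only for no effect and tetraoctylammonium bromide at 92 µM for full effect; nearly all actives have a fitted effect of over 50% in size.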 In outline:
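Viability read as CellTiter-Glo luminescence (cellular ATP) after 24 hr compound exposure at 37 C of 2500 LYMP2-018 lymphoblastoid cells/well, pre-plated 5 hr. Hill-equation modelling gave AC50.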

A short description of experiment [8]: Cell Viability - LYMP2-020 (AID 986).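 Note: series mostly up to about 92 µM; plate controls were DMSO only for no effect and tetraoctylammonium bromide at 92 µM for full effect; nearly all actives have a fitted effect of over 55% in size.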 Put shortly:
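Cytotoxicity in qHTS format: luminescent ATP readout from CellTiter-Glo after 24 h compound exposure at 37 C in complete medium. LYMP2-020 lymphoblastoid cells were seeded at 2500/well; concentration-response data fitted to the Hill equation for AC50.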

A short description of experiment [9]: Cell Viability - LYMP2-024 (AID 988).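 Note: plate controls were DMSO only for no effect and 92 µM tetraoctylammonium bromide for full effect; nearly all actives have a fitted effect of over 60% in size.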 In outline:
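Cytotoxicity was taken as a decrease in ATP (CellTiter-Glo luminescence) after 24 hr compound exposure at 37 C of LYMP2-024 lymphoblastoid cells, 2500 cells/well. Concentration-response data were fitted to the Hill equation to give AC50.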

A short description of experiment [10]: Cell Viability - LYMP2-026 (AID 989). Note: % is set by controls: 0 for no effect and ±100 for the full control effect; nearly all actives have a fitted effect of over 50% in size. In outline:
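Cytotoxicity read as ATP-dependent luminescence (CellTiter-Glo, 30 min room temperature) after 24 h compound treatment at 37 C. LYMP2-026 lymphoblastoid line seeded at 2500 cells/well; AC50 derived by standard Hill equation.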

Experiment [11] is described as follows: Cell Viability - LYMP1-002 - Assay at 24 hr (AID 993). Note: % is set by controls: 0 for no effect and ±100 for the full control effect. Put shortly: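 qHTS cytotoxicity at 24 h: CellTiter-Glo ATP luminescence in lymphoblastoid line LYMP1-002 incubated with compound at 37 °C. Concentration-response modeled with the Hill equation for AC50; tetraoctylammonium bromide served as positive control.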
Experiment [12] can be described thus: Cell Viability - LYMP1-002 - Assay at 40 hr (AID 994).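 Note: 0% = DMSO only and full inhibition = 92 µM tetraoctylammonium bromide; nearly all actives have a fitted effect of over 60% in size.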 In outline:
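Cytotoxicity was read as loss of cellular ATP (CellTiter-Glo luminescence) after 40 hr compound exposure at 37 C of 2500 LYMP1-002 lymphoblastoid cells per well. Concentration-response data were fitted with the standard Hill equation to give AC50.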

Experiment [13] in a line: qHTS Assay for Identification of Small Molecule Inducers of Hypoxia Response (AID 2120; active = well fitted curve in the direction sought with a large enough effect in the signal ratio, with a control signal flat, not every such curve was filed as active; the % refers to the signal ratio; note: 0% is about no effect). In outline:
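Reporter induction read as the CCF4 blue/green (460nm/530nm) emission ratio after 2.5 h dye loading at room temperature. ME-180 HRE-beta-lactamase cells received titrated compounds for 17 h at 37 degrees Celsius; AC50 values derived.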

Experiment [14] concerns the target Glucocorticoid receptor (Homo sapiens) (UniProt P04150). The experiment is described as follows: qHTS assay for small molecule agonists of glucocorticoid receptor signaling (AID 588532; active = well fitted curve in the direction sought with a large enough effect in the signal ratio, with a control signal flat; the % refers to the signal ratio;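 note: 100% = dexamethasone at 0.1 µM and 0% = DMSO only wells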). Conditions: HeLa MMTV-bla, beta-lactamase ratio, agonist, 18 h; stronger effect = higher value; percent of dexamethasone control, DMSO zero. Put shortly:
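Cells were plated and rested 3-5 h at 37 C, compounds were added in titration and incubated 18 h, then CCF4 substrate was loaded for 2 h at RT before reading blue/green fluorescence. EC50 came from Hill-equation fitting.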

Experiment [15] has the same target. The experiment is described as follows: qHTS assay for small molecule antagonists of glucocorticoid receptor signaling (AID 588533; active = well fitted inhibition curve with a large enough effect in the signal ratio, with a control signal flat, not every such curve was filed as active; the % refers to the signal ratio; note: % is set by controls: 0 for no effect and ±100 for the full control effect). Put shortly:
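Antagonist-mode qHTS: compound titrations added to GRE-bla HeLa cells, then dexamethasone 2 nM final; 18 h, 37 C. CCF4 FRET fluorescence normalized to dexamethasone and DMSO; IC50 from Hill fit.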

Experiment [16] deals with Peroxisome proliferator-activated receptor delta (Homo sapiens) (UniProt Q03181). The experiment is described as follows: qHTS assay for small molecule agonists of peroxisome proliferator-activated receptor delta signaling (AID 588534; calls by dose curve;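 note: 0% = DMSO basal wells and 100% = positive control agonist at 10 µM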). In outline: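 Agonist-mode beta-lactamase reporter readout (CCF4 dye, 2 h at RT) after 18 h at 37 °C exposure to a titration; Hill-equation fitting gave EC50 and maximal response.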
Sequence of Peroxisome proliferator-activated receptor delta (Homo sapiens) (Q03181 whole entry, looked up): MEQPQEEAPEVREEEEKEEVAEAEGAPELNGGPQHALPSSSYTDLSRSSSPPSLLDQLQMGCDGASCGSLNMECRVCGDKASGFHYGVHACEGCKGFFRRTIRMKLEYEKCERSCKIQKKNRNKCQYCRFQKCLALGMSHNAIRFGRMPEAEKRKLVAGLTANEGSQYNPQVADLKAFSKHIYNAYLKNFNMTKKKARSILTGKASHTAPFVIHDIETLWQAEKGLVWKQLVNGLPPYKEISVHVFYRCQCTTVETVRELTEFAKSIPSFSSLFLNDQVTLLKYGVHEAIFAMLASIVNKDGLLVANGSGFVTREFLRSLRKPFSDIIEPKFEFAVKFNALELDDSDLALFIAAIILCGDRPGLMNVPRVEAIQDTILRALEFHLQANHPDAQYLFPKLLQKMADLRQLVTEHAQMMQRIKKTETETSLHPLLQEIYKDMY

Experiment [17] is described as follows: qHTS assay for small molecule antagonists of peroxisome proliferator-activated receptor delta signaling (AID 588535; active = well fitted inhibition curve with a large enough effect in the signal ratio, with a control signal flat, not every such curve was filed as active; the % refers to the signal ratio;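 for max response: cells co-treated with a PPAR-delta agonist as stimulator during compound exposure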). As to conditions: HEK293T PPARd-UAS-bla, beta-lactamase FRET ratio, 18 h; 460 nm channel. In outline:
(§1)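 Fluorescence from CCF4-loaded GeneBLAzer PPAR-delta-UAS-bla HEK293T cells (2 hrs RT loading) quantified reporter inhibition after an 18 hr, 37 C compound exposure across a titration.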

Experiment [18] addresses Peroxisome proliferator-activated receptor delta (Homo sapiens) (UniProt Q03181). The description is as above. In outline: as §1
In experiment [19] the target is Vitamin D3 receptor (Homo sapiens) (UniProt P11473). Put plainly: qHTS assay for small molecule antagonists of vitamin D receptor signaling (AID 588541; calls by dose curve;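 note: receptor activated by calcitriol during compound treatment; series mostly up to about 77 µM; % is set by controls: 0 for no effect and ±100 for the full control effect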). In outline: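 VDR-UAS-bla HEK293T cells in 2% charcoal-stripped FBS were stimulated with 1-alpha,25-dihydroxyvitamin D3 (3 nM final) plus compound for 16 h at 37 C. The beta-lactamase CCF4 readout was normalized to 50 nM agonist and DMSO, and Hill fits gave IC50.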
Sequence of Vitamin D3 receptor (Homo sapiens) (P11473 whole entry, looked up): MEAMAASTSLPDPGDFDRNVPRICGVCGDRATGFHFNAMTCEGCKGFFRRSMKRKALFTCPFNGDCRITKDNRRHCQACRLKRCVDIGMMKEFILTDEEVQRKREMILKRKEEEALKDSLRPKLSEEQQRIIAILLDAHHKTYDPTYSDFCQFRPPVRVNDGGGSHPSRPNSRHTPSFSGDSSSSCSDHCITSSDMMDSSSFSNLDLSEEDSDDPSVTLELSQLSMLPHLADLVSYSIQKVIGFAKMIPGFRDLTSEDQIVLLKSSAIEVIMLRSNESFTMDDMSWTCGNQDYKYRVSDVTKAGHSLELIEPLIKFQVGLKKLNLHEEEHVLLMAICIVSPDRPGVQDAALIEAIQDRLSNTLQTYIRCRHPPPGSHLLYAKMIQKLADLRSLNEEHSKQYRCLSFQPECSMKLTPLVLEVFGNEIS

Experiment [20] has the same target. Put plainly: qHTS assay for small molecule agonists of vitamin D receptor signaling (AID 588543; calls by dose curve;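 note: 0% = DMSO basal and 100% = reference agonist control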). Put shortly:
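Agonist-mode beta-lactamase reporter: HEK293T VDR-UAS-bla cells in charcoal-stripped 2% FBS, compound series 16 h 37 C, CCF4 2 h RT. EC50 from Hill fit, scaled against DMSO and 50 nM calcitriol control.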

The nature of experiment [21]: qHTS assay for small molecule agonists of retinoid X receptor alpha signaling (AID 588544; calls by dose curve;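 for activation: 0% = DMSO basal wells and 100% = reference agonist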). As to conditions: HEK293T RXRa-UAS-bla, beta-lactamase reporter, 18 h; 530 nm emission.
The target in experiment [22] is Retinoic acid receptor RXR-alpha (Homo sapiens) (UniProt P19793). The experiment is described as above.
Sequence of Retinoic acid receptor RXR-alpha (Homo sapiens) (P19793 whole entry, looked up): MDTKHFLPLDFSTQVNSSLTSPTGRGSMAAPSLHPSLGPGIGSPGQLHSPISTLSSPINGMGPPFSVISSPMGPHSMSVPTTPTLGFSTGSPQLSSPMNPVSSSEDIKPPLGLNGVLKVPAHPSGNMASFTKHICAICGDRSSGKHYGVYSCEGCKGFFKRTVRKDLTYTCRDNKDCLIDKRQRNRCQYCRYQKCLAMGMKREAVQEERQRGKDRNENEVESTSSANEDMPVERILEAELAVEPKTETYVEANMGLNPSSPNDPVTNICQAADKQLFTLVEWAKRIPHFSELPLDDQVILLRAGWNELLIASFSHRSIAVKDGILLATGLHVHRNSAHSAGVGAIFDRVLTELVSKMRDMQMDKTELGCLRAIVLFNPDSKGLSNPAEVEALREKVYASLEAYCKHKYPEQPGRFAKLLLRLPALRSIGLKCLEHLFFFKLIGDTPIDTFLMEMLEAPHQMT

“And” between values parts separate entries of the source, which are not always exact repeats. Identical values can stand only once. Results filed as inconclusive are left out. The source made the active and inactive calls. Unless noted, calls come from the whole dose curve; as a rule, active = well fitted cell-killing curve with a large enough effect; inconclusive = small, poorly fitted or top-dose-only effect; inactive = flat fitted curve, though single readings scatter.

Sequence of Glucocorticoid receptor (Homo sapiens) (P04150 whole entry, looked up): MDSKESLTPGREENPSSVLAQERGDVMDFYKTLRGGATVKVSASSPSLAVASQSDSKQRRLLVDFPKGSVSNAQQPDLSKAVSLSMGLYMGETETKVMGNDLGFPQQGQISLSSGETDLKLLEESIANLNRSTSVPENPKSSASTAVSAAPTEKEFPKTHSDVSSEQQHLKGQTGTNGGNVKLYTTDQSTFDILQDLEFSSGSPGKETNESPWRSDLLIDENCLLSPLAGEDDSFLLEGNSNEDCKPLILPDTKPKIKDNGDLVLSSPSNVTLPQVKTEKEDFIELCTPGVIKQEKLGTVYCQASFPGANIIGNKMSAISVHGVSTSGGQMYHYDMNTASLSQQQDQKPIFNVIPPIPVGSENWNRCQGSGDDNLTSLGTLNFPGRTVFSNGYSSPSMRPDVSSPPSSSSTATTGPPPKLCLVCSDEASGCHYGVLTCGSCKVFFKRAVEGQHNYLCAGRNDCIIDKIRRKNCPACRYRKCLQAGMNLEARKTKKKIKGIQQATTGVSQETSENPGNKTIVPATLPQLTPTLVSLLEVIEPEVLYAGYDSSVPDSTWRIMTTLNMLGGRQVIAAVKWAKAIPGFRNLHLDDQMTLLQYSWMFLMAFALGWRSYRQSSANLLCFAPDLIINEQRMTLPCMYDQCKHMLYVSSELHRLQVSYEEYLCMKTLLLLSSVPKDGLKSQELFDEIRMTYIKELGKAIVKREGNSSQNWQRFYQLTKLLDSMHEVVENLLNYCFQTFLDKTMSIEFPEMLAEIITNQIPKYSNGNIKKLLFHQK

With `CCOc1cc(C=O)ccc1O`, the compound was classed as inactive in [1], in experiment [2], in experiment [3], in experiment [5], in [6] and in [7]. The compound was classed as inactive in experiment [8], in experiment [9], in [10], in experiment [11], in experiment [13] and in experiment [18]. Moreover, the call in experiment [19] and in experiment [22] was inactive. For the same compound, the Potency entry in experiment [4], in experiment [12], in [15], in experiment [16] and in experiment [20] was “inactive” throughout. Further, in experiment [14], the activation is 0.229% (inactive) and -4.79% (inactive). Further, the max response in experiment [17] is -4.7%; in experiment [21], 11.5%.

Values taken from PubChem BioAssay (NCATS).
